# Assay results published in PubChem BioAssay (EPA / NIEHS).
# Results filed as inconclusive are left out. Activity calls are given as the source filed them. How the source made its calls, unless noted: active means hit-call score of the fitted dose curve at least 0.9, where 1 is the maximum; inactive means score below 0.9.
# Experiments:
# [1] = CCTE_Harrill_HTTr_Viability_DMEM_6hr: (Pilot) CCTE's 6-hour Cell Viability Assessment for the High-Throughput Transcriptomics (HTTr) Platform, in MCF-7 cells cultured in DMEM + 10% fetal bovine serum, Harrill Lab (AID 2283973)
# Method in brief: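 MCF-7 cells in DMEM + 10% FBS, eight-point dilution series, 6 h exposure. Membrane integrity by propidium iodide exclusion with high-content imaging; bidirectional fit versus DMSO.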
# [2] = CCTE_Harrill_HTTr_Viability_DMEM_12hr: (Pilot) CCTE's 12-hour Cell Viability Assessment for the High-Throughput Transcriptomics (HTTr) Platform, in MCF-7 cells cultured in DMEM + 10% fetal bovine serum, Harrill Lab (AID 2283974)
# Method in brief: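 MCF-7 cells in DMEM + 10% FBS exposed 12 h to an eight-point dilution series; membrane integrity scored by propidium iodide exclusion with high-content imaging, bidirectional fitting versus DMSO.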
# [3] = CCTE_Harrill_HTTr_Viability_DMEM_24hr: (Pilot) CCTE's 24-hour Cell Viability Assessment for the High-Throughput Transcriptomics (HTTr) Platform, in MCF-7 cells cultured in DMEM + 10% fetal bovine serum, Harrill Lab (AID 2283975)
# Method in brief: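 MCF-7 cells in DMEM with 10% FBS exposed for 24 hours to an eight-point dilution series. Membrane integrity by propidium iodide exclusion with high content imaging; bidirectional fit against DMSO.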
# [4] = CCTE_Harrill_HTTr_Viability_PRF_DMEM_6hr: (Pilot) CCTE's 6-hour Cell Viability Assessment for the High-Throughput Transcriptomics (HTTr) Platform, in MCF-7 cells cultured phenol red-free DMEM + 10% charcoal-stripped fetal bovine serum, Harrill Lab (AID 2283976)
# Method in brief: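 MCF-7 cells in phenol red-free DMEM with 10% charcoal-stripped FBS exposed 6 hours to an eight-point dilution series. Propidium iodide exclusion imaged; curves fitted bidirectionally against DMSO.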
# [5] = biological target: T1, Thyroid hormone receptor alpha (Rattus norvegicus) + Thyroid hormone receptor beta (Rattus norvegicus) (UniProt P18113+P63059); assay: TOX21_TR_LUC_GH3_Agonist_Followup: Tox21 GH3 Thyroid Hormone Receptor Agonism Luciferase Follow-Up Assay (AID 2283939; active means hit-call score of the fitted dose curve at least 0.9, where 1 is the maximum)
# T1 sequence (P63059 whole entry, looked up): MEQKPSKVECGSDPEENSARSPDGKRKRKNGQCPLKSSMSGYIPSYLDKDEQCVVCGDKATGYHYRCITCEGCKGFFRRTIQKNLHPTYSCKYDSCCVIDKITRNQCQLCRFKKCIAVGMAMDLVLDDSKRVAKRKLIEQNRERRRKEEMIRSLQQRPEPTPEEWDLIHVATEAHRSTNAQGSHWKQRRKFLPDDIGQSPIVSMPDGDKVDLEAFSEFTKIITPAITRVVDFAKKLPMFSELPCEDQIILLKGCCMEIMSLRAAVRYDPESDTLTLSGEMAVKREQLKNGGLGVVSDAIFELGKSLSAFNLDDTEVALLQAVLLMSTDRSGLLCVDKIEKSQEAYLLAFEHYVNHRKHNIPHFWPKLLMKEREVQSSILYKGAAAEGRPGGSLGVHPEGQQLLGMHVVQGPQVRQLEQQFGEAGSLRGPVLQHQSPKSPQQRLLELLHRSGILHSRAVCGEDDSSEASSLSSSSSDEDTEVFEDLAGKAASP
# T1 sequence (P18113 whole entry, looked up): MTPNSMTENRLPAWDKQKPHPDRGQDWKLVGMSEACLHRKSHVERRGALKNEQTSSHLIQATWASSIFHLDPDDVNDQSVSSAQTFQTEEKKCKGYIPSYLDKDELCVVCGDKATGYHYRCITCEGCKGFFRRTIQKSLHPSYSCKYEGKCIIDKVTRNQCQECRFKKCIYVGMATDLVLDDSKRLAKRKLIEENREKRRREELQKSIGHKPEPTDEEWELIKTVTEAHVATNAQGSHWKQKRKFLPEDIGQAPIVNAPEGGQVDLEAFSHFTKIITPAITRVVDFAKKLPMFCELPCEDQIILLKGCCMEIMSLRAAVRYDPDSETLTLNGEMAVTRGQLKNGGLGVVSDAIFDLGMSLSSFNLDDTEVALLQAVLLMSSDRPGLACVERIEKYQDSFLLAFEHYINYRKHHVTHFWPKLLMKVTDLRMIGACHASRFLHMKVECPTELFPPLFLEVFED
# Method in brief: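 Rat GH3 cells (1,500/well) in serum-free assay medium, treated with 15-point series, 92 uM to 5 nM final, for 24 h at 37C. Luciferase via ONE-Glo luminescence; gain of signal fitted against DMSO, T3 positive control.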
# THRA (gene 7067) [6] = biological target: THRA (gene 7067) (UniProt P10827); assay: TOX21_TRA_COA_Agonist_Followup_ratio: Tox21 Thyroid Hormone Receptor alpha Agonism through Coactivator Recruitment Follow-Up Assay, Ratio (AID 2283948)
# Chain of THRA (gene 7067) (P10827 whole entry, looked up, the tested form may be a part): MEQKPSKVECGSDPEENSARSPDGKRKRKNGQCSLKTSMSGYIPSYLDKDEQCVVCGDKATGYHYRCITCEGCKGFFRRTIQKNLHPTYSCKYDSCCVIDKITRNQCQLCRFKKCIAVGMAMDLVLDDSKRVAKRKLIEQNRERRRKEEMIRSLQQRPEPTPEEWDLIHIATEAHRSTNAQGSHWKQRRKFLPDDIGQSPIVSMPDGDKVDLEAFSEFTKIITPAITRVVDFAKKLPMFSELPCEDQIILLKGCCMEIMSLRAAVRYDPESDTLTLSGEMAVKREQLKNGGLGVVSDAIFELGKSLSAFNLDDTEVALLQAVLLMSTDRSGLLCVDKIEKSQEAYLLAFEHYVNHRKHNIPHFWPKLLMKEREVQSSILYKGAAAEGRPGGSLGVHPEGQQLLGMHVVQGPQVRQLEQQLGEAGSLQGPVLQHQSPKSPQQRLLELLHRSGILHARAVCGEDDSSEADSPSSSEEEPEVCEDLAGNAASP
# Method in brief: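 Cell-free TR-FRET coactivator recruitment: GST-tagged TRα LBD (2.5 nM) with 0.10% BSA was incubated with compound, then fluorescein-SRC-2 peptide (200 nM) and Tb-anti-GST antibody (2 nM) added. 520:495 nm ratio normalized to DMSO (0%) and T3 (100%).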
# THRB (gene 7068) [7] = biological target: THRB (gene 7068) (UniProt P10828); assay: TOX21_TRB_COA_Agonist_Followup_ratio: Tox21 Thyroid Hormone Receptor beta Agonism through Coactivator Recruitment Follow-Up Assay, Ratio (AID 2283963)
# Chain of THRB (gene 7068) (P10828 whole entry, looked up, the tested form may be a part): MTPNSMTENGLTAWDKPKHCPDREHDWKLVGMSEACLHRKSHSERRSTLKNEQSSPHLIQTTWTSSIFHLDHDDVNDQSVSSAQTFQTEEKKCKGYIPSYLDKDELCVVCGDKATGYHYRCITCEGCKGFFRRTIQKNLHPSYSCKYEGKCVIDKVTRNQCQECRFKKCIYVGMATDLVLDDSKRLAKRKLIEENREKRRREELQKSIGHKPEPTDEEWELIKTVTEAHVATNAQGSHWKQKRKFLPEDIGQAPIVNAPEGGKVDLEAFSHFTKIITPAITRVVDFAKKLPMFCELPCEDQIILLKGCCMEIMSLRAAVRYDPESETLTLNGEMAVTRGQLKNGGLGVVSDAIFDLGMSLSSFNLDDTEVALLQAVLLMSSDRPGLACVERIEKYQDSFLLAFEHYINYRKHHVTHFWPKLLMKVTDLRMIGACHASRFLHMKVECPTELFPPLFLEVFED
# Method in brief: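 Agonism is measured as coactivator recruitment in a purified-protein TR-FRET format, using GST-TRβ LBD at 5.0 nM, fluorescein-SRC-2 peptide at 200 nM and Tb-labeled anti-GST antibody at 2 nM. Values are 520:495 nm ratios relative to DMSO (0%) and T3 (100%).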
# [8] = biological target: Retinoic acid receptor RXR-alpha (Homo sapiens) (UniProt P19793); assay: TOX21_TR_RXR_BLA_Agonist_Followup_ratio: Tox21 Thyroid Hormone Receptor beta Retinoid X Receptor alpha (RXRa) Agonism Beta-lactamase (BLA) Follow-Up Assay, Ratio (AID 2283968; active means hit-call score of the fitted dose curve at least 0.9, where 1 is the maximum)
# Chain of Retinoic acid receptor RXR-alpha (Homo sapiens) (P19793 whole entry, looked up): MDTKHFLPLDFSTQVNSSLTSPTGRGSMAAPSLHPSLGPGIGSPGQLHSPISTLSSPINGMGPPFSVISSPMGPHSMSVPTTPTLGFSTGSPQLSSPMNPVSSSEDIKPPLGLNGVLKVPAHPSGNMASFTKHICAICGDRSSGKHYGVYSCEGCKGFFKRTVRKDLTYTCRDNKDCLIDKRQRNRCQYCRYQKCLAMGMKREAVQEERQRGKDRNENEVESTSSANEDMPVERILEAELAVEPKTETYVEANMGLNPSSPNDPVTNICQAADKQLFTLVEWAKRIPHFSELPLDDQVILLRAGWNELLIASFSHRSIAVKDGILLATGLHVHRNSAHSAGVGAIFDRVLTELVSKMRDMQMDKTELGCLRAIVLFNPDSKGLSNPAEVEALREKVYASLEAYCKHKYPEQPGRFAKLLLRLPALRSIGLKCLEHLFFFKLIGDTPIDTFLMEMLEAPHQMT
# Method in brief: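 HEK293T RXRa-bla, qHTS; cpd 11-pt conc. in triplicate, 16 h 37C/5% CO2; CCF4-AM 2 h RT; ratio 460:530 nm; agonist direction vs DMSO; 9-cis retinoic acid as positive control.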
# [9] = biological target: T1, Thyroid hormone receptor alpha (Rattus norvegicus) + Thyroid hormone receptor beta (Rattus norvegicus); assay: TOX21_TR_LUC_GH3_Antagonist_Followup: Tox21 GH3 Thyroid Hormone Receptor Antagonism Luciferase Follow-Up Assay (AID 2283942; active means hit-call score of the fitted dose curve at least 0.9, where 1 is the maximum)
# Method in brief: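 Rat pituitary GH3 cells with a TRα/TRβ-driven luciferase reporter, 5 h attachment, then 15 concentrations (92 uM to 5nM final) plus 1.0 nM T3 agonist, 24 h at 37C/5% CO2. ONE-Glo luminescence; signal change fitted against DMSO baseline.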
# THRA (gene 7067) [10] = biological target: THRA (gene 7067) (UniProt P10827); assay: TOX21_TRA_COA_Antagonist_Followup_ratio: Tox21 Thyroid Hormone Receptor alpha Antagonism through Coactivator Recruitment Follow-Up Assay, Ratio (AID 2283953; active means hit-call score of the fitted dose curve at least 0.9, where 1 is the maximum)
# Method in brief: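 520:495 nm emission ratio (excitation 340 nm) reports fluorescein-SRC-2 peptide recruitment to GST-TRα LBD by TR-FRET with Tb anti-GST antibody. Values were normalized to DMSO (0%) and T3 control wells (100%); loss of signal indicated antagonism.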
# THRB (gene 7068) [11] = biological target: THRB (gene 7068) (UniProt P10828); assay: TOX21_TRB_BLA_Antagonist_Followup_ratio: Tox21 Thyroid Hormone Receptor beta Antagonism Beta-lactamase (BLA) Follow-Up Assay, Ratio (AID 2283958; active means hit-call score of the fitted dose curve at least 0.9, where 1 is the maximum)
# Method in brief: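 HEK293T TRb-bla (GAL4 DBD + hTRβ LBD), 2% cs-FBS phenol red-free DMEM, 5 h attach; cpds 11-pt triplicate, 18 h 37C; CCF4-AM 2 h RT; 460/530 ratio vs DMSO; CellTiter-Glo viability same wells.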
# [12] = TOX21_TRB_BLA_Antagonist_Followup_viability: Viability Assessment in the Tox21 Thyroid Hormone Receptor beta Antagonism Beta-lactamase (BLA) Follow-Up Assay (AID 2283961; active means hit-call score of the fitted dose curve at least 0.9, where 1 is the maximum)
# Method in brief: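 ATP-based CellTiter-Glo luminescence (30 min, room temperature) run in the same wells as the TRβ-bla readout. Cells: GeneBLAzer HEK293T expressing GAL4-TRβ LBD, exposed 18 h at 37C to compounds at 11 concentrations in triplicate, stripped-serum medium.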
# THRB (gene 7068) [13] = biological target: THRB (gene 7068) (UniProt P10828); assay: TOX21_TRB_COA_Antagonist_Followup_ratio: Tox21 Thyroid Hormone Receptor beta Antagonism through Coactivator Recruitment Follow-Up Assay, Ratio (AID 2283967; active means hit-call score of the fitted dose curve at least 0.9, where 1 is the maximum)
# Method in brief: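 Cell-free TR-FRET coactivator recruitment with GST-tagged TRβ LBD (5.0 nM) and fluorescein-labeled SRC-2 peptide (200 nM) detected by terbium anti-GST antibody (2 nM). The 520:495 nm emission ratio was normalized to DMSO (0%) and T3 (100%).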
# PGR (gene 5241) [14] = biological target: PGR (gene 5241) (UniProt P06401); assay: TOX21_PR_LUC_Followup_Agonist: Tox21 HEK293 Progesterone Receptor (PR) Agonism Luciferase Follow-Up Assay (AID 2283937)
# Chain of PGR (gene 5241) (P06401 whole entry, looked up): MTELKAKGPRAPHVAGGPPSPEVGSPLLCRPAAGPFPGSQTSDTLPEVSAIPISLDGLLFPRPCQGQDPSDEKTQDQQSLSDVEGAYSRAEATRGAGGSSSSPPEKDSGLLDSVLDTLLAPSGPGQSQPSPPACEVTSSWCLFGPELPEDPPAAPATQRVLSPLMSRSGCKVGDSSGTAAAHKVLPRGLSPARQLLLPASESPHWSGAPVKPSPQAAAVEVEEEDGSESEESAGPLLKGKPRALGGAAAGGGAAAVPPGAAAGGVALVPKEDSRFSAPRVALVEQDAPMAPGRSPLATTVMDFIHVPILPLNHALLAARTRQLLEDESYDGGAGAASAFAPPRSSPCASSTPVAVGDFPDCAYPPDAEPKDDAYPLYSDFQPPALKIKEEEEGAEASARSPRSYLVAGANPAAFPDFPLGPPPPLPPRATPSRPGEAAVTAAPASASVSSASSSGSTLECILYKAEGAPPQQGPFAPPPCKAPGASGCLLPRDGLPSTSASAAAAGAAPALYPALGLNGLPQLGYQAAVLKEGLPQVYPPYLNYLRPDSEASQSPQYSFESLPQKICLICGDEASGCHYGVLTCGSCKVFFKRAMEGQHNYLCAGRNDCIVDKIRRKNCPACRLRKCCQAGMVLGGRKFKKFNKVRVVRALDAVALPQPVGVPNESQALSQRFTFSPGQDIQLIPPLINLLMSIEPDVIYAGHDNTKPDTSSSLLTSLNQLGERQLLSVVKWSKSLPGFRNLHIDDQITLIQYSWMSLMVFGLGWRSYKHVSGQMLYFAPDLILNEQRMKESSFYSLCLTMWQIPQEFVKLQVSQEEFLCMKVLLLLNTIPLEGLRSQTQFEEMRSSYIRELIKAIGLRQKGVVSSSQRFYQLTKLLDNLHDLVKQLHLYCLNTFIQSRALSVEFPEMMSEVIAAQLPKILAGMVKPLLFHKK
# Method in brief: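 Cells: HEK293-PR-A-luc, 3,000/well, 10% charcoal-stripped FBS assay medium. Compound added after 5 h; 16 h, 37C, 0% CO2. ONE-Glo luciferase, luminescence. Positive fit vs DMSO.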
# PGR (gene 5241) [15] = biological target: PGR (gene 5241) (UniProt P06401); assay: TOX21_PR_LUC_Followup_Antagonist: Tox21 HEK293 Progesterone Receptor (PR) Antagonism Luciferase Follow-Up Assay (AID 2283938; active means hit-call score of the fitted dose curve at least 0.9, where 1 is the maximum;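 further: curve fitted upward as signal gain over DMSO baseline despite antagonist label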)
# Method in brief: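 Luminescence from ONE-Glo was measured 30 min after reagent addition, following 16 h exposure of HEK293-PR-A-luc cells (3,000/well, plated 5 h earlier) to DMSO-dissolved compounds at 37C; DMSO served as baseline.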
# [16] = TOX21_PR_LUC_Followup_Antagonist_viability: Viability Assessment in the Tox21 HEK293 Progesterone Receptor (PR) Antagonism Luciferase Follow-Up Assay (AID 2283940; active means hit-call score of the fitted dose curve at least 0.9, where 1 is the maximum)
# Method in brief: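 Multiplexed viability counter-screen: after 5 days in charcoal-stripped-FBS medium, HEK293-PR-A-luc cells are plated, pinned with DMSO-dissolved compounds for 16 h at 37C, and ATP content is quantified luminescently via CellTiter-Glo.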
# [17] = TOX21_PR_LUC_Followup_Agonist_viability: Viability Assessment in the Tox21 HEK293 Progesterone Receptor (PR) Agonism Luciferase Follow-Up Assay (AID 2283941; active means hit-call score of the fitted dose curve at least 0.9, where 1 is the maximum;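 further: loss of signal means cytotoxicity so actives lower viability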)
# Method in brief: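 Cells were kept 5 days in charcoal-stripped serum medium before plating HEK293-PR-A-luc at 3,000 cells/well. After 5 h they received DMSO-dissolved compound and incubated 16 h at 37C. Viability was taken from CellTiter-Glo ATP luminescence.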
# [18] = biological target: Retinoic acid receptor RXR-alpha (Homo sapiens) (UniProt P19793); assay: TOX21_TR_RXR_BLA_Antagonist_Followup_ratio: Tox21 Thyroid Hormone Receptor beta Retinoid X Receptor alpha (RXRa) Antagonism Beta-lactamase (BLA) Follow-Up Assay, Ratio (AID 2283972; active means hit-call score of the fitted dose curve at least 0.9, where 1 is the maximum)
# Method in brief: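 After 5 h attachment at 37C, HEK293T RXRa-bla cells (2,500/well, 2% charcoal-stripped FBS, no phenol red) received compounds at 11 concentrations in triplicate for 16 h. Beta-lactamase read as 460:530 nm ratio after 2 h RT substrate loading.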
# [19] = TOX21_PR_BLA_Followup_Antagonist_viability: Viability Assessment in the Tox21 HEK293 Progesterone Receptor (PR) Antagonism Beta-lactamase Follow-Up Assay (AID 2283936; active means hit-call score of the fitted dose curve at least 0.9, where 1 is the maximum;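 further: hits lower the luminescence signal meaning cytotoxicity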)
# Method in brief: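 PR-UAS-bla HEK293T cells (3,000/well, 2% charcoal-stripped FBS) given compound plus R5020 agonist, 16 h at 37C. CellTiter-Glo added after bla read, 30 min at room temperature; luminescence loss indicates cytotoxicity.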
# [20] = TOX21_TR_RXR_BLA_Agonist_Followup_viability: Viability Assessment in the Tox21 Thyroid Hormone Receptor beta Retinoid X Receptor alpha (RXRa) Agonism Beta-lactamase (BLA) Follow-Up Assay (AID 2283970; active means hit-call score of the fitted dose curve at least 0.9, where 1 is the maximum)
# Method in brief: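 Cells: HEK293T RXRa-UAS-bla, 2,500/well; medium phenol red-free DMEM + 2% charcoal-stripped FBS; 16h, 37C/5% CO2; qHTS concentration series. Read: CellTiter-Glo luminescence (ATP); bidirectional fit, DMSO = baseline.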
structure (smiles),measurement,setting,value
Cc1nn(C)c(Oc2ccccc2)c1C=NOCc1ccc(C(=O)OC(C)(C)C)cc1,outcome,[1],inactive
same,outcome,[2],inactive
same,outcome,[3],inactive
same,outcome,[4],inactive
CCCN(CCC)C(=O)SCC,outcome,[5],inactive
same,outcome,THRA (gene 7067) [6],inactive
same,outcome,THRB (gene 7068) [7],inactive
same,outcome,[8],inactive
N[C@@H](Cc1cc(I)c(Oc2ccc(O)c(I)c2)c(I)c1)C(=O)O,outcome,[1],inactive
same,outcome,[2],inactive
same,outcome,[3],inactive
same,outcome,[4],inactive
CC(=O)[C@H]1CC[C@H]2[C@@H]3CCC4=CC(=O)CC[C@]4(C)[C@H]3CC[C@]12C,outcome,[9],inactive
same,outcome,THRA (gene 7067) [10],inactive
same,outcome,THRB (gene 7068) [11],inactive
same,outcome,[12],inactive
same,outcome,THRB (gene 7068) [13],inactive
C[C@]12CC[C@@H]3c4ccc(O)cc4C[C@@H](CCCCCCCCCS(=O)CCCC(F)(F)C(F)(F)F)[C@H]3[C@@H]1CC[C@@H]2O (some centres undefined),outcome,PGR (gene 5241) [14],inactive
same,AC50,PGR (gene 5241) [15],5.78 µM (active)
same,outcome,[16],inactive
same,outcome,[17],inactive
same,outcome,[9],inactive
same,outcome,[12],inactive
same,outcome,THRB (gene 7068) [13],inactive
same,outcome,[18],inactive
same,outcome,[1],inactive
same,outcome,[2],inactive
same,outcome,[3],inactive
same,outcome,[4],inactive
C=CCOC(Cn1ccnc1)c1ccc(Cl)cc1Cl (centres undefined),outcome,[1],inactive
same,outcome,[2],inactive
same,outcome,[3],inactive
same,outcome,[4],inactive
C[C@]12C[C@H](O)[C@H]3[C@@H](CCC4=CC(=O)CC[C@@]43C)[C@@H]1CC[C@@H]2C(=O)CO,outcome,[19],inactive
same,outcome,PGR (gene 5241) [15],inactive
same,outcome,[17],inactive
same,outcome,THRA (gene 7067) [10],inactive
same,outcome,THRB (gene 7068) [11],inactive
same,outcome,[12],inactive
COC(=O)c1ccc(I)cc1S(=O)(=O)NC(=O)Nc1nc(C)nc(OC)n1,outcome,[5],inactive
same,outcome,THRA (gene 7067) [6],inactive
same,outcome,THRB (gene 7068) [7],inactive
same,outcome,[8],inactive
same,outcome,[20],inactive
CC(C)CCCCCCc1ccc(O)cc1,outcome,[19],inactive
same,outcome,PGR (gene 5241) [15],inactive
same,outcome,[16],inactive
same,outcome,[17],inactive
same,outcome,[1],inactive
same,AC50,[2],55.5 µM (active)
same,AC50,[3],69.4 µM (active)
same,AC50,[4],55.7 µM (active)
CC(C)(c1ccc(O)cc1)c1ccc(O)cc1,outcome,[19],inactive
same,outcome,PGR (gene 5241) [14],inactive
same,AC50,PGR (gene 5241) [15],33.3 µM (active)
same,outcome,[16],inactive
same,outcome,[1],inactive
same,outcome,[2],inactive
same,outcome,[3],inactive
same,outcome,[4],inactive
CCNc1nc(N)nc(Cl)n1,outcome,[5],inactive
same,outcome,THRA (gene 7067) [6],inactive
same,outcome,THRB (gene 7068) [7],inactive
same,outcome,[8],inactive
same,outcome,[20],inactive
S=C([S-])NCCNC(=S)[S-].[Mn+2],outcome,[1],inactive
same,outcome,[2],inactive
same,outcome,[3],inactive
same,outcome,[4],inactive
O=C(c1ccc(O)cc1O)c1ccc(O)cc1O,outcome,[19],inactive
same,outcome,PGR (gene 5241) [14],inactive
same,AC50,PGR (gene 5241) [15],68.3 µM (active)
same,outcome,[16],inactive
same,outcome,[17],inactive
